Measurements: PubChem BioAssay AID1159580 (chemical genetic matrix, 2015)
Hit rate of the full screen: of about 5,500 compounds, about 2,000 (36%) were called active. Another 18% or so got no clear call; they are omitted. Rule as the data show it: active = normalized growth mostly below about 0.91 (no sharp cut-off); inconclusive = no clear call, values can overlap the other calls; inactive = mostly above about 0.92. The list shows a part of the results.

Test: chemical genetic growth profiling, strain panel (AID 1159580);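 also: tested at 20 µM; growth read once vehicle control cultures reached saturation at 30 °C; 1 = growth at the plate median or of vehicle wells; lower values mean less growth of the strain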
Settings: S. cerevisiae deletion strains, growth OD

Measured: normalized growth

O=C(Cc1ccccc1)NO
inactive: locus YAL021C, strain ccr4, hits give low values 0.981 | locus YAL026C, strain drs2, hits give low values 0.983 | locus YAL030W, strain snc1, hits give low values 0.995 | locus YBL061C, strain skt5, hits give low values 0.957 | locus YBR009C, strain hhf1, hits give low values 0.993 | locus YBR023C, strain chs3, hits give low values 0.978 | locus YBR171W, strain sec66, hits give low values 0.96 | locus YBR231C, strain swc5, hits give low values 0.974 | locus YBR279W, strain paf1, hits give low values 0.976 | locus YCL011C, strain gbp2, hits give low values 0.978 | locus YCL016C, strain dcc1, hits give low values 0.96 | locus YCL061C, strain MRC1, hits give low values 0.975 | locus YCL069W, strain vba3, hits give low values 0.979 | locus YCR088W, strain abp1, hits give low values 0.978 | locus YDL005C, strain med2, hits give low values 0.956 | locus YDL040C, strain nat1, hits give low values 0.975 | locus YDR001C, strain nth1, hits give low values 0.972 | locus YDR069C, strain doa4, hits give low values 0.953 | locus YDR137W, strain rgp1, hits give low values 0.976 | locus YDR159W, strain sac3, hits give low values 0.964 | locus YDR195W, strain ref2 0.953 | locus YDR297W, strain sur2, hits give low values 0.987 | locus YDR334W, strain swr1, hits give low values 1.01 | locus YDR335W, strain msn5, hits give low values 0.982 | locus YDR392W, strain spt3, hits give low values 0.993 | locus YEL003W, strain gim4, hits give low values 0.974 | locus YEL037C, strain rad23, hits give low values 0.962 | locus YEL061C, strain CIN8 (second series), hits give low values 0.989 | locus YER015W, strain faa2, hits give low values 0.98 | locus YER016W, strain bim1, hits give low values 0.982 | locus YER111C, strain swi4, hits give low values 0.985 | locus YER155C, strain BEM2 (second series), hits give low values 0.925 | locus YFR010W, strain ubp6, hits give low values 0.983 | locus YGL167C, strain pmr1, hits give low values 0.969 | locus YGL173C, strain kem1, hits give low values 0.979 | locus YGL227W, strain vid30, hits give low values 0.961 | locus YGL240W, strain doc1, hits give low values 0.995 | locus YGL253W, strain hxk2, hits give low values 0.962 | locus YHR013C, strain ard1, hits give low values 0.944 | locus YHR027C, strain rpn1, hits give low values 0.974 | locus YHR142W, strain chs7, hits give low values 0.917 | locus YJL092W, strain hpr5, hits give low values 0.99 | locus YJL095W, strain BCK1 (second series), hits give low values 0.96 | locus YJL115W, strain asf1, hits give low values 0.961 | locus YJL129C, strain trk1, hits give low values 0.954 | locus YJL154C, strain vps35, hits give low values 0.989 | locus YJL164C, strain tpk1, hits give low values 0.977 | locus YJL166W, strain qcr8, hits give low values 0.966 | locus YKL160W, strain elf1, hits give low values 0.944 | locus YKR026C, strain gcn3, hits give low values 0.973 | locus YKR091W, strain srl3, hits give low values 0.973 | locus YLL001W, strain dnm1, hits give low values 0.98 | locus YLL026W, hits give low values 0.97 | locus YLL041C, strain sdh2, hits give low values 0.976 | locus YLR027C, strain aat2, hits give low values 0.973 | locus YLR221C, strain rsa3, hits give low values 0.992 | locus YLR258W, strain gsy2, hits give low values 0.973 | locus YLR262C, strain YPT6 (second series), hits give low values 0.978 | locus YLR320W, strain mms22, hits give low values 0.952 | locus YLR342W, strain FKS1, hits give low values 0.98 | locus YLR357W, strain rsc2, hits give low values 0.938 | locus YLR370C, strain arc18, hits give low values 0.981 | locus YLR384C, strain iki3, hits give low values 0.961 | locus YML120C, strain ndi1, hits give low values 0.981 | locus YMR058W, strain fet3, hits give low values 0.984 | locus YMR125W, strain sto1, hits give low values 0.963 | locus YMR129W, hits give low values 0.973 | locus YMR205C, strain PFK2, hits give low values 0.992 | locus YMR231W, strain pep5, hits give low values 0.975 | locus YNL071W, strain lat1, hits give low values 0.965 | locus YNL209W, strain ssb2, hits give low values 0.984 | locus YNL248C, strain rpa49, hits give low values 0.95 | locus YNL322C, strain KRE1 (second series), hits give low values 0.949 | locus YNR049C, strain mso1, hits give low values 0.983 | locus YOR001W, strain rrp6, hits give low values 1 | locus YOR070C, strain gyp1, hits give low values 0.98 | locus YOR080W, strain dia2, hits give low values 0.94 | locus YOR083W, strain WHI5, hits give low values 0.928 | locus YOR106W, strain vam3, hits give low values 0.939 | locus YOR265W, strain rbl2, hits give low values 0.976 | locus YOR270C, strain vph1, hits give low values 0.936 | locus YOR290C, strain snf2, hits give low values 0.969 | locus YPL051W, strain arl3, hits give low values 0.972 | locus YPL078C, strain atp4, hits give low values 0.97 | locus YPL106C, strain sse1, hits give low values 0.949 | locus YPL240C, strain hsp82, hits give low values 0.963
